Molecules are shown by their SMILES. Values joined by “and” are separate entries in the source; they are usually repeats but may differ in a detail not shown here. Equal entries are not always repeated. Values without a mark were called inactive. Results filed as inconclusive are left out. Active and inactive are the calls of the source. Unless noted, the call rests on the fitted dose curve; in most records, active means well fitted curve in the direction sought with a large enough effect; inconclusive means small, poorly fitted or top-dose-only effect, or another doubt; inactive means no such curve, though single readings can be large; an effect the other way counts as inactive or inconclusive.

The subject of one test is PA-1. In words: Primary qHTS to identify gynecologic anti-cancer compounds using libraries of approved drugs and bioactive compounds (AID 1345084). Further: nearly all actives have a fitted effect of over 55% in size. Further: potency means the concentration at half of the fitted maximal effect. To be noted: Gynecologic cancer cell panel viability, ATPlite luminescence, 48 h; series mostly up to 57.5 µM. The gist of the method:
(§1)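 Five-point cytotoxicity, 48 h drug exposure at 37 C, 5% CO2, on cells seeded 16 h beforehand. ATP content read by ATPlite luminescence.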

Another test relates to SKOV3. The test is described as above. To be noted: Gynecologic cancer cell panel viability, ATPlite luminescence, 48 h; series mostly up to 57.5 µM. The gist of the method:
as §1
Background: Cellular ATP, detected with luciferase, serves as a proxy for viable cell number.

The subject of a further test is Tov-21-G. Described as above. To be noted: Gynecologic cancer cell panel viability, ATPlite luminescence, 48 h; series mostly up to 57.5 µM. The method, boiled down: as §1
A further test deals with Tov112D. The test is described as above. To be noted: Gynecologic cancer cell panel viability, ATPlite luminescence, 48 h; series mostly up to 57.5 µM. The method, boiled down:
as §1

Test [1] is described as follows: Drug repurposing screens with cells derived from glioblastoma tumor samples (AID 1345199). Further: nearly all actives have a fitted effect of over 40% in size. Further: potency means the concentration at half of the fitted maximal effect. On activity, negative = cell killing: on the % scale 0 is the no-effect control and ±100 the full control effect. To be noted: GBM patient neurospheres viability, ATP luminescence, 48 h. The method, boiled down:
(§2)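 Primary testing used CD133+ neurospheres from four GBM patients, seven concentrations, 48 h exposure and ATP-based viability; confirmation added three slower-growing patient lines.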

In a further test the test system is astro. The test is described as above. To be noted: viability, ATP luminescence, 48 h; series mostly up to 45.9 µM. The gist of the method:
as §2

The target in test [2] is Nuclear receptor subfamily 1 group I member 2 (Rattus norvegicus) (UniProt Q9R1A7). Put plainly: qHTS assay for small molecule activators of the rat pregnane X receptor (rPXR) signaling pathway (AID 651751; call rule not given here; further: 0% is about no effect). To be noted: rPXR reporter cells, luciferase (One-Glo), 24 h. (Quantitative high-throughput screening tests each substance at several concentrations.)
A short description of test [3]: qHTS assay to identify inhibitors of the type 1 interferon - major histocompatibility complex class I in skeletal muscle: Counter screen cell viability and HiBit confirmation (AID 1347412). Further: on the % scale 0 is the no-effect control and ±100 the full control effect; nearly all actives have a fitted effect of over 60% in size. To be noted: iHSKM muscle cells + IFN-b, HiBiT or CellTiter-Glo, 24 h; Potency: HiBiT; Viability, at 45.9 µM (top of the series). The method, boiled down:
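Human myoblast knock-in line, 4.0 ng/ml IFN-beta stimulation, 24 h compound treatment. Endpoints: HiBiT lytic luminescence (HLA-B level) and CellTiter Glo (ATP). Dosing 12 concentrations, 3-fold steps, 46 uM highest final.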

The nature of test [4]: qHTS assay for small molecule activators of the human pregnane X receptor (PXR) signaling pathway (AID 720659; call rule not given here; further: 0% is about no effect). To be noted: DPX-2 HepG2 CYP3A4-luciferase, 24 h; series mostly up to 92.3 µM.
[5] abbreviates: at 46.1 µM (top of the series), tumour line C.
Setting [6] is: at 45.9 µM (top of the series), tumour line B.
Where [7] appears, read: at 45.9 µM (top of the series), tumour line D.
The mark [8] stands for this setting: at 91.6 µM (top of the series), tumour line B.
Where [9] appears, read: at 99.2 µM (top of the series), tumour line C.

Sequence of Nuclear receptor subfamily 1 group I member 2 (Rattus norvegicus) (Q9R1A7 whole entry, looked up): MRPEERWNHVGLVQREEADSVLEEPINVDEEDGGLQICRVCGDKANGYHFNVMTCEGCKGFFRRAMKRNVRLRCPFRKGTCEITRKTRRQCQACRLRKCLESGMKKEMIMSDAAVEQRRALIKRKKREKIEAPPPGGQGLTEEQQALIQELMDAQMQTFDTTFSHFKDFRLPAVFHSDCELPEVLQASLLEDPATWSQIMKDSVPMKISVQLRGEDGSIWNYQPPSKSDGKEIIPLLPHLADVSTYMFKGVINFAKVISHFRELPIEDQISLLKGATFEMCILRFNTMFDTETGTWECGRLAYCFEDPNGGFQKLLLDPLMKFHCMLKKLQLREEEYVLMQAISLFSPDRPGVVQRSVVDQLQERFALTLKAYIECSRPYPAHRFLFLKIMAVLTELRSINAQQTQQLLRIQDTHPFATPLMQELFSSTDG

Take `Cc1cc(C(C)(C)C)c(O)c(C(C)(C)C)c1`: the Potency result in the test on PA-1, in the test with SKOV3, in the test on Tov-21-G, in the test on Tov112D and in the test on astro was “inactive” each time. Moreover, the activity, negative = cell killing in [1] (setting [5]) is -15.8%. Further, in test [2], the max response is -5.78% and 3.32%.
As to `CN1CCC(=C2c3ccccc3CCc3cccnc32)CC1`, the Potency entry in the test on PA-1, with SKOV3, with Tov112D and with astro was “inactive” throughout. The activity, negative = cell killing in [1] (setting [6]) is -11.9%; in test [1] (setting [7]) it was -28.7%; in [1] (setting [5]), -24%. The Potency in test [1] (tumour line A) is 11.2 µM (active).
`C[C@@H](C1=C(CCN(C)C)Cc2ccccc21)c1ccccn1`: the Potency entry in the test with PA-1, in the test on SKOV3, with Tov-21-G, in the test with Tov112D and with astro was “inactive” in each case. Moreover, the values for the activity, negative = cell killing in test [1] (setting [6]) and in [1] (setting [5]) were -18.9% and -5.63%, respectively. In addition, the Potency in [1] (tumour line A) was 17.8 µM (active).
`CO[C@@H]1[C@@H](O[C@@H]2O[C@H](C)[C@@H](O[C@H]3C[C@@](C)(O)[C@@H](O)[C@H](C)O3)[C@H](N(C)C)[C@H]2O)[C@@H](CC=O)C[C@@H](C)[C@@H](O[C@@H]2CC[C@H](N(C)C)[C@@H](C)O2)/C=C/C=C/C[C@@H](C)OC(=O)C[C@H]1OC(C)=O`: the Potency entry in the test with PA-1, in the test with SKOV3, in the test with Tov-21-G, in the test with Tov112D and in the test on astro was “inactive” in each case. For the same compound, the activity, negative = cell killing in test [1] (setting [6]) was -18.6%. In addition, the Potency in test [1] (tumour line A) is 15.8 µM (active).
For `C[C@H]1C[C@@H]2[C@H]([C@@H](O)C[C@@]3(C)[C@H]2CC[C@]3(O)C(=O)CO)[C@@]2(C)C=CC(=O)C=C12`, the Potency result (in the test with PA-1; with SKOV3; in the test with Tov-21-G; with Tov112D; in [3]) was “inactive” in each case.
Turning to `CC(C)(c1ccc(O)cc1)c1ccc(O)cc1`, the Potency entry in the test on PA-1, in the test with SKOV3, in the test on Tov-21-G and in the test with Tov112D was “inactive” in each case. Moreover, the activity, negative = cell killing in test [1] (setting [8]) was -24%; in test [1] (setting [9]), -43.4%. The max response in test [2] was 7.46% and 2.86% and -5.15%.
Regarding `CCN1C(=O)c2ccccc2C1Nc1ccc(OCCN2CCCCC2)cc1` (configuration not stated), the Potency entry in the test on PA-1, with SKOV3, in the test on Tov-21-G, with Tov112D and with astro was “inactive” throughout. Also, the activity, negative = cell killing in [1] (setting [6]) is -27.4%. Moreover, the Potency in test [1] (tumour line A) was 7.94 µM (active).
Consider `O=C(NN1CCCC1)NS(=O)(=O)c1ccc(Cl)cc1`, for which the Potency entry in the test on PA-1, with SKOV3, in the test with Tov-21-G, in the test with Tov112D and with astro was “inactive” each time. Besides, the activity, negative = cell killing in test [1] (setting [6]) was 1.6%; in [1] (setting [7]), -25.9%; in [1] (setting [5]), 2.27%.
As for `CCCCCCCCCCCCCCCCCCNC(=O)OC1CCN(C(=O)OC[C@H](COC(=O)N(Cc2cccc[n+]2CC)C(=O)c2ccccc2OC)OC)CC1`, the Potency in the test on PA-1 was 12.6 µM (active); with SKOV3 it was 20 µM (active); with Tov-21-G it was 25.1 µM (active); in the test on astro, 10 µM (active).
Consider `C[C@H](CN1CCCC1)C(=O)c1ccc(C(F)(F)F)cc1`, for which the Potency entry in the test with PA-1, in the test with SKOV3, with Tov-21-G, in the test with Tov112D and in the test on astro was “inactive” each time. Moreover, the activity, negative = cell killing was -26.9% in [1] (setting [6]) and -22.1% in [1] (setting [5]).
With `COC(=O)[C@H]1[C@H]2C[C@@H]3c4[nH]c5cc(OC)ccc5c4CCN3C[C@H]2C[C@@H](OC(=O)/C=C/c2ccc(O)c(OC)c2)[C@@H]1OC`, the Potency result in the test with PA-1 and in the test on Tov112D was “inactive” in each case. Also, the Potency with SKOV3 was 35.5 µM (active).
Regarding `OCCOCCN1CCN(C(c2ccccc2)c2ccc(Cl)cc2)CC1` (configuration not stated), the Potency result with PA-1, with SKOV3, in the test with Tov-21-G, in the test with Tov112D and in the test with astro was “inactive” each time. Moreover, the max response in test [2] was -2.98%.
As to `CC(C(O)c1ccccc1)N(C)CCOC(c1ccccc1)c1ccccc1` (configuration not stated), the Potency result with PA-1, with Tov-21-G, in the test with Tov112D and in the test with astro was “inactive” each time. For the same compound, in the test on SKOV3, the Potency is 20 µM (active).
With `O=C(NO)c1ccccc1`, the Potency result in the test with PA-1, with SKOV3, in the test on Tov-21-G, in the test with Tov112D and with astro was “inactive” in each case. For the same compound, the activity, negative = cell killing in test [1] (setting [8]) was -25.1%; in test [1] (at 91.6 µM (top of the series), tumour line D) it was -20.6%; in test [1] (setting [9]), -13.7%. The max response in test [2] was -1.37%. In addition, the result in test [4] was inactive.
For `C[C@@]12CCC[C@H]1[C@@H]1CC[C@H]3C[C@@H](O)CC[C@]3(C)[C@H]1CC2`, the Potency entry with PA-1, in the test on SKOV3, with Tov-21-G, with Tov112D and in the test on astro was “inactive” in each case. For the same compound, the activity, negative = cell killing in [1] (setting [6]) is -21.2%. Besides, the Potency in test [1] (tumour line A) is 7.08 µM (active).
With `CN1CCC(N(Cc2cccs2)c2ccccc2)CC1`, the Potency result with PA-1, in the test on SKOV3, with Tov-21-G, with Tov112D and with astro was “inactive” throughout. Further, in [1] (setting [6]), the activity, negative = cell killing was -22.4%. Further, the Potency in test [1] (tumour line A) is 10 µM (active).
As for `CN1C(CSCC(F)(F)F)Nc2cc(Cl)c(S(N)(=O)=O)cc2S1(=O)=O` (configuration not stated), the Potency entry in the test with PA-1, in the test with SKOV3, in the test on Tov-21-G, with Tov112D and in the test with astro was “inactive” each time. The activity, negative = cell killing in test [1] (setting [6]) was -3.33%; in [1] (setting [5]) it was -15.1%.
As to `NCC(=O)O`, the Potency entry with PA-1, in the test with SKOV3 and in the test on astro was “inactive” each time. Moreover, the activity, negative = cell killing is 10.4% in test [1] (setting [6]); 4.74% in test [1] (setting [7]); 1.41% in test [1] (at 46 µM (top of the series), tumour line A); -6.24% in test [1] (setting [5]).
As for `O=[N+]([O-])c1nccn1CO[C@@H](CO)[C@H](O)CO`, the Potency result in the test with PA-1, in the test with SKOV3, in the test with Tov-21-G, in the test with Tov112D and in the test with astro was “inactive” each time. Also, the activity, negative = cell killing in [1] (setting [6]) is -1.15%; in [1] (setting [7]), -7.16%; in [1] (setting [5]) it was -8.18%.
Turning to `N=C(N)c1ccc(OCCCOc2ccc(C(=N)N)cc2)cc1`, the Potency result in the test on PA-1, in the test with SKOV3 and in the test with Tov112D was “inactive” in each case. For the same compound, the Potency in the test on astro was 11.2 µM (active).

The values are drawn from PubChem BioAssay (NCATS).
